Among the test systems are HT29 colon; SNB-75 CNS; SNB-19 CNS; U251 CNS; PC-3 prostate; SK-MEL-5 melanoma; LOX IMVI melanoma; SK-MEL-28 melanoma; SK-MEL-2 melanoma; UACC-62 melanoma.
What all share (assay): NCI-60 one-dose screen, 48 h (100 = growth as untreated, 0 = no growth, -100 = all killed)
Common to all, as to settings: 10 µM unless noted

Compounds without any hit were thinned out: in the full panel of roughly 83,000, 20% have a hit.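 How to read the values: 0–100, growth inhibition (40 = 60% inhibited); 0, no net growth; -100 to 0, cell death (-40 = 40% of starting cells died; -100 = all dead).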 A number with no mark means an inactive call. The source made the active and inactive calls. The calls were made as follows: active = growth percent below 10; inactive = the rest.

Consider `N#Cc1cnc2cc(OC[C@H](O)CO)c(NC(=O)CC3CSSC3)cc2c1Nc1ccc(OCc2cccc(F)c2)c(Cl)c1`, for which the growth in the assay on HT29 colon is -77.8% (active); in the assay on SNB-75 CNS it was -92.3% (active); in the assay on SNB-19 CNS it was -64.6% (active); in the assay on U251 CNS it was -69.2% (active); in the assay with PC-3 prostate, -100% (active); in the assay with SK-MEL-5 melanoma, -95.9% (active). The growth in the assay with LOX IMVI melanoma was -86.3% (active); with SK-MEL-28 melanoma it was -84.6% (active); in the assay on SK-MEL-2 melanoma, -70.6% (active).
Regarding `CCCCCCCC/C=C\CCCCCCCCOc1ccccc1CC(=O)NCC[N+]1(C)CCCC1`, the growth was 18% in the assay with HT29 colon; 79% with SNB-75 CNS; 60.4% with SNB-19 CNS; 47.6% with U251 CNS; 17.5% with PC-3 prostate; 67.1% with UACC-62 melanoma. The growth in the assay on LOX IMVI melanoma was 72%; in the assay with SK-MEL-28 melanoma, 96.7%; in the assay on SK-MEL-2 melanoma, 106%.
Turning to `Fc1ccc(-c2nnc(/C=C/c3cn(-c4ccccc4)nc3-c3ccccc3)o2)cc1`, the growth in the assay on HT29 colon is 88.5%; with SNB-75 CNS it was 88.2%; in the assay on SNB-19 CNS, 108%; in the assay on U251 CNS, 82.1%; in the assay on PC-3 prostate, 95.2%; in the assay with SK-MEL-5 melanoma, 105%. Also, the growth with LOX IMVI melanoma was 83.5%; in the assay with SK-MEL-28 melanoma, 98.9%; in the assay on SK-MEL-2 melanoma, 103%.
On to `COc1cc2c(C#N)n3c(c2cc1OC)C(=O)C(c1ccccc1)Oc1ccccc1-3` (stereo not given), for which the growth in the assay with HT29 colon is 50.2%; in the assay with SNB-75 CNS, 52.5%; in the assay on SNB-19 CNS, 41.1%; in the assay with U251 CNS, 24.4%; in the assay with PC-3 prostate, 33.4%; with SK-MEL-5 melanoma it was 25.5%. In addition, the growth with LOX IMVI melanoma was 22.2%; in the assay on SK-MEL-28 melanoma it was 93.3%; in the assay on SK-MEL-2 melanoma, 64.8%.
As for `Nc1c2ccccc2nc2ccccc12` (tested in a mixture with another compound), the growth with HT29 colon is 0.0152% (active); with SNB-75 CNS, 31.9%; with SNB-19 CNS, 29.4%; in the assay on U251 CNS it was 13.7%; in the assay with PC-3 prostate it was 17%; with UACC-62 melanoma it was 5.82% (active). Also, the results for the growth in the assay on LOX IMVI melanoma, in the assay on SK-MEL-28 melanoma and in the assay on SK-MEL-2 melanoma were 4.92% (active), 36.2% and -5.63% (active), respectively.
Regarding `OCCOc1c(Cl)cc(Cl)cc1Cl`, the growth in the assay on HT29 colon is 110%; in the assay on SNB-75 CNS, 62.2%; in the assay with SNB-19 CNS, 94.2%; in the assay with U251 CNS, 103%; with PC-3 prostate, 101%; with UACC-62 melanoma it was 94.6%. In addition, the values for the growth in the assay on LOX IMVI melanoma, with SK-MEL-28 melanoma and in the assay on SK-MEL-2 melanoma were 100%, 96.8% and 126%, respectively.
`C=CC1=C(C(=O)O)N2C(=O)[C@@H](NC(=O)/C(=N\O)c3csc(N)n3)[C@H]2SC1` (stereo in doubt): the growth is 104% with HT29 colon; 92.4% in the assay on SNB-75 CNS; 114% in the assay on SNB-19 CNS; 92.1% with U251 CNS; 95.3% with PC-3 prostate; 114% in the assay with UACC-62 melanoma. Besides, the growth in the assay on LOX IMVI melanoma was 88.1%; in the assay on SK-MEL-28 melanoma it was 111%; with SK-MEL-2 melanoma, 122%.
Consider `CCC1=C(c2ccc(OC)cc2)C(C)Oc2cc(OC(C)=O)ccc21` (stereo not given), for which the growth was 102% in the assay with HT29 colon; 71.9% with SNB-75 CNS; 88.6% in the assay on SNB-19 CNS; -0.227% (active) in the assay with U251 CNS; 68.3% with PC-3 prostate; 74% in the assay with UACC-62 melanoma. Further, the growth in the assay with LOX IMVI melanoma was 90.6%; in the assay with SK-MEL-28 melanoma it was 93.7%; in the assay with SK-MEL-2 melanoma, 89.7%.
Consider `CCCCCCCCSc1ncnc2c1ncn2CO`, for which the growth with HT29 colon is 91%; in the assay with SNB-75 CNS it was 75.1%; in the assay on SNB-19 CNS it was 94.7%; in the assay with U251 CNS it was 74.7%; with PC-3 prostate it was 75.6%; in the assay with UACC-62 melanoma, 92.8%. Also, the results for the growth in the assay with LOX IMVI melanoma, in the assay with SK-MEL-28 melanoma and in the assay with SK-MEL-2 melanoma were 80.1%, 101% and 95.8%, respectively.
In the case of `CCC(C)CC(C)C(=O)c1c(O)ccn(O)c1=O` (stereo not given), the growth in the assay on HT29 colon is 97.3%; in the assay on SNB-75 CNS, 49.3%; with SNB-19 CNS, 18.6%; in the assay with U251 CNS it was 11.1%; with PC-3 prostate, 24.5%; in the assay with SK-MEL-5 melanoma, 25.3%. For the same compound, the growth was 6.78% (active) in the assay with LOX IMVI melanoma, 29% in the assay with SK-MEL-28 melanoma and 41.9% in the assay with SK-MEL-2 melanoma.
As for `CCn1c2c(c3ccccc31)SC1c3cccn3CCN1C2=S` (stereo not given), the growth in the assay with HT29 colon is 90.2%; with SNB-75 CNS it was 79.6%; in the assay with SNB-19 CNS, 95.8%; with U251 CNS, 93.8%; in the assay with PC-3 prostate, 89.1%; with UACC-62 melanoma, 81%. In addition, the growth is 96.8% with LOX IMVI melanoma, 110% with SK-MEL-28 melanoma and 89.9% with SK-MEL-2 melanoma.
In the case of `Cc1ccsc1/C=C/C1=NCCCN1C`, the growth in the assay on HT29 colon is 99.3%; with SNB-75 CNS, 102%; in the assay on SNB-19 CNS, 104%; in the assay on U251 CNS it was 100%; with PC-3 prostate, 90.5%; with UACC-62 melanoma, 106%. For the same compound, the growth is 95.6% with LOX IMVI melanoma, 103% in the assay on SK-MEL-28 melanoma and 92.6% in the assay on SK-MEL-2 melanoma.
Turning to `CSc1nc2c(c(=O)n1C)C(c1ccccc1)C1=C(N2)/C(=C/c2ccccc2)CCC1` (stereo not given), the growth is 53.7% in the assay on HT29 colon; 57.9% with SNB-75 CNS; 66.1% in the assay on SNB-19 CNS; 48.8% with U251 CNS; 48.1% in the assay with PC-3 prostate; 40% with SK-MEL-5 melanoma. Also, the growth was 78.7% with SK-MEL-28 melanoma and 29.5% in the assay with SK-MEL-2 melanoma.
As to `CO[C@H]1CC(O[C@@H]2/C(C)=C/C[C@@H]3C[C@@H](C[C@]4(CC[C@H](C)[C@@H](C5CCCCC5)O4)O3)OC(=O)[C@@H]3C=C(C)/C(=N/O)[C@H]4OC/C(=C\C=C\[C@@H]2C)[C@]43O)O[C@@H](C)C1O` (stereo not given in full), the growth with HT29 colon is -70.9% (active); in the assay with SNB-75 CNS, -90.4% (active); in the assay with SNB-19 CNS it was -96.6% (active); in the assay with U251 CNS it was -87.6% (active); in the assay on PC-3 prostate, -80.4% (active); in the assay on UACC-62 melanoma, -93.4% (active). In addition, the results for the growth in the assay with LOX IMVI melanoma, in the assay with SK-MEL-28 melanoma and in the assay with SK-MEL-2 melanoma were -92.9% (active), -87.3% (active) and -71.8% (active), respectively.
